Source: PubChem BioAssay
Only a selection was taken, and hits are over-represented in it overall.
CBX7 inh = CBX7 chromodomain binding inhibitors, primary screen, biochemical, AlphaScreen | Chromobox protein homolog 7 (Homo sapiens), O95931 | AlphaScreen His6-CBX7 / biotin-H3K27me3 peptide binding; active compounds read low | normalised signal (fraction of DMSO) (concentration not given with the values) | hit rate 1.1% among 66,000 | AID 1224903, 2016; in the data active = normalised signal below about 0.5
Target sequence (O95931 whole entry, looked up): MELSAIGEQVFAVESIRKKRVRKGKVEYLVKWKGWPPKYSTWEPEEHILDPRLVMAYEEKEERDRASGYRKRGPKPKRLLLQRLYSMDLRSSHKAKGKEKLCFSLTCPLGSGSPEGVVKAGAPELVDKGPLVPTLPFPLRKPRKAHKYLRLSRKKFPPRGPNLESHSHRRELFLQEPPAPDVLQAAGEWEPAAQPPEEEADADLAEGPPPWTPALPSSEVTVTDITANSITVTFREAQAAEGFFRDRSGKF
Numbers without * were called inactive.

Results for CCCc1sc(Nc2cccc(Cl)c2)nc1-c1ccccc1 ?
CBX7 inh: 0.946

Results for COc1ccc(-c2nc(-c3ccccc3)c(-c3ccc(F)cc3)[nH]2)c(OC)c1C ?
CBX7 inh: 0.485*

How did COc1ccc(-c2cc3c(n2-c2ccccc2)CC(C)(C)CC3=O)cc1 do in these assays?
CBX7 inh: 0.788

What do the screens show for `CC1CC(C)CN(S(=O)(=O)c2ccc(C(=O)Nc3nnc(C4CC4)o3)cc2)C1` (stereo not drawn)?
CBX7 inh: 0.0653*

What do the screens show for `CCCCN(CCCC)S(=O)(=O)c1ccc(C(=O)Nc2nnc(-c3ccccc3Cl)o2)cc1`?
CBX7 inh: 1.01

Results for O=C(Nc1c2c(nn1-c1ccc(Oc3ccccc3)cc1)CSC2)c1cccc(C(F)(F)F)c1 ?
CBX7 inh: 1.22

How did COCCCNC(=O)C1CCCN(Cc2nc(-c3cccc(Cl)c3)oc2C)C1 (stereo not drawn) do in these assays?
CBX7 inh: 0.918

How did CCOc1ccc(Nc2nc(-c3ccc(OC)c(F)c3)cs2)cc1 do in these assays?
CBX7 inh: 0.997

Results for CCN(c1ccccc1)S(=O)(=O)c1ccc(C(=O)Nc2nnc(C3CC3)o2)cc1 ?
CBX7 inh: 0.0661*

What do the screens show for `COCCN1Cc2cccc(C(=O)Nc3ccc(Cl)cc3)c2C1=O`?
CBX7 inh: 1.01

Results for C=CCNC(=O)Cc1c(C)n(C(=O)c2ccc(Cl)cc2)c2ccc(OC)cc12 ?
CBX7 inh: 0.996

What do the screens show for `CC1CCN(CCCNC(=O)c2cnc(N3CCN(c4ncccn4)CC3)c3ccccc23)CC1`?
CBX7 inh: 1.09

What do the screens show for `COc1ccc(NC(=O)[C@H](CCS(C)(=O)=O)N2Cc3ccccc3C2=O)cc1OC`?
CBX7 inh: 1.04

What do the screens show for `COc1ccccc1CNC(=O)CCc1nc(-c2ccccc2F)no1`?
CBX7 inh: 1.03

Results for CCOc1ccc(-n2ccnc2SCC(=O)Nc2ccccc2OC)cc1 ?
CBX7 inh: 1.16

What do the screens show for `CC(C)c1ccc(NC(=O)Cc2c(C(=O)O)[nH]c3ccccc23)cc1`?
CBX7 inh: 0.93

How did O=C(CC(C(=O)N1CCc2ccccc21)n1ccnc1)NC1CC1 (stereo not drawn) do in these assays?
CBX7 inh: 1.02

What do the screens show for `O=C(O)CC(NCc1cccnc1)c1cccs1` (stereo not drawn)?
CBX7 inh: 1.01

How did CC(=O)Nc1ccc(Nc2nc(-c3ccccn3)cs2)cc1 do in these assays?
CBX7 inh: 0.0608*

How did COc1ccc(-c2nnc(NC(=O)c3ccc(S(=O)(=O)N4CCOCC4)cc3)o2)cc1 do in these assays?
CBX7 inh: 0.516

How did O=C1CN(C(=O)CCCc2ccccc2)C(c2ccc(F)cc2)c2cc(F)ccc2N1 (stereo not drawn) do in these assays?
CBX7 inh: 0.925

How did CCN(Cc1ccccc1)S(=O)(=O)c1ccc(C(=O)Nc2nnc(-c3cccs3)o2)cc1 do in these assays?
CBX7 inh: 0.955

What do the screens show for `Cc1ccc(NC2c3ccccc3C(=O)N2c2ccc(C)cn2)cc1` (stereo not drawn)?
CBX7 inh: 0.927

Results for COc1ccc(N2CCN(CCCNC(=O)Nc3ccccc3C(F)(F)F)CC2)cc1 ?
CBX7 inh: 0.767

How did CC1CCC(NC(=O)c2cc3sccc3n2Cc2ccc(Cl)cc2)CC1 (stereo not drawn) do in these assays?
CBX7 inh: 1.02

How did Cc1cccc(OCC(=O)Nc2nc3ccccc3n2C)c1C do in these assays?
CBX7 inh: 0.954

What do the screens show for `CCN(Cc1ccccc1)S(=O)(=O)c1ccc(C(=O)Nc2nnc(C3CC3)o2)cc1`?
CBX7 inh: 0.71

Results for CCOC(=O)c1cnc2c(C)cc(C)cc2c1Nc1ccc(OC)cc1 ?
CBX7 inh: 1.06

What do the screens show for `COc1ccc(-c2[nH]c(-c3cc(OC)c4c(c3)OCO4)nc2-c2ccccc2)cc1`?
CBX7 inh: 0.678

Results for CCCCn1c(-c2ccc(OC)cc2)nc2ccccc21 ?
CBX7 inh: 0.786

What do the screens show for `COc1ccc(CNC(=O)c2ccc(CNS(=O)(=O)c3ccccc3)cc2)cc1`?
CBX7 inh: 0.986

Results for COc1ccccc1OCc1nc(C#N)c(NCCc2ccccc2)o1 ?
CBX7 inh: 0.923

What do the screens show for `Cc1ccc(Nc2nc(-c3ccc(C)c(C)c3)cs2)cc1`?
CBX7 inh: 0.45*

How did CC(NC(=O)C1CCN(c2nc3ccccc3[nH]2)CC1)c1ccc2c(c1)OCCO2 (stereo not drawn) do in these assays?
CBX7 inh: 0.956

Results for Cc1nnc(NC(=O)CSc2nnc(CNC(=O)COc3ccc(Cl)cc3)o2)s1 ?
CBX7 inh: 0.847

Results for N#Cc1nc(COc2ccccc2F)oc1NCCc1ccccc1 ?
CBX7 inh: 0.491*

What do the screens show for `CSCC[C@@H](C(=O)Nc1cccc(F)c1)N1Cc2ccccc2C1=O`?
CBX7 inh: 0.488*

How did COc1ccccc1Nc1cc(C)nc2c(OC)cccc12 do in these assays?
CBX7 inh: 0.766

How did CCOC(=O)N1CCC(Nc2c(NCCc3ccc(Cl)cc3)c(=O)c2=O)CC1 do in these assays?
CBX7 inh: 1.06

How did CCC1=Nc2cc(C(=O)NCCCc3ccccc3)ccc2Sc2ccc(Br)cc21 do in these assays?
CBX7 inh: 0.98

How did COc1ccccc1-n1c(-c2ccc(C)cc2)cc2c1CC(C)(C)CC2=O do in these assays?
CBX7 inh: 0.317*

How did COc1ccc(N2CCN(C(=O)c3c(C)noc3C)CC2)cc1 do in these assays?
CBX7 inh: 1.01
